{"source": "PubChem BioAssay AID493065", "about": "(National Center for Advancing Translational Sciences (NCATS), 2011)", "assay": "Parental Cell Counter Screen Assay for Epigenetic Modulators: Hit Validation", "conditions": "mouse c127i parental cells, 30 h, stronger effect = higher value, concentration not given here", "text": "NIH Molecular Libraries Screening Centers Network [MLSCN] NIH Chemical Genomics Center [NCGC] MLSCN Grant: 1 X01 MH079860-01 Assay Provider: Elisabeth D. Martinez, University of Texas SW Medical Center NCGC Assay Overview: This assay is a counter screen for the Locus Derepression (LDR) assay (PubChem AID 1865). The LDR assay detects the derepression of a GFP reporter that is stably integrated in a region of the genome of murine c127i mammary cells that is presumably silenced. Compounds that cause derepression of the locus to express GFP are identified by enumerating GFP positive cells using a laser-scanning microplate cytometer. […] Compounds active in the parental c127i cells are likely fluorescent.\nNCGC Assay Protocol Summary: Three hundred cells in 5 uL per well were dispensed into black, clear-bottom 1536-well plates. Twenty-three nL compound was transferred to the assay plate and cells were incubated 30 hours at 37 C. Medium was removed, cells were washed two times with PBS, and fluorescent cells were enumerated as objects between the sizes of 20 to 120 um width and depth using a laser-scanning microplate imager (Acumen Explorer Ex3, TTP Labtech). For further details, see Johnson, RL, Huang, W, Jadhav, A, Austin, CP, Inglese, J, Martinez, ED (2008). A quantitative high-throughput screen identifies potential epigenetic modulators of gene expression. Anal Biochem 375: 237-48.", "note": "The list shows a part of the results. Results filed as inconclusive are left out. Unmarked numbers belong to inactive results. Calls come from the whole dose curve; as a rule, active = well fitted activation curve with a large enough effect; inconclusive = small, poorly fitted or top-dose-only effect; inactive = flat fitted curve, though single readings scatter."}
{"molecule": "O=C1NC(=O)N(CCc2ccc(F)cc2)C(=O)/C1=C/C=C/c1ccccc1", "values": [{"measurement": "fluorescent cell count", "result": 3, "unit": "%"}]}
